Laboratory results from PubChem BioAssay.
Values without a mark were called inactive. Active and inactive are the calls of the source.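 How the source made its calls, unless noted: active means luciferase signal above three times the same-plate solvent-only control wells; inactive means the rest.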

target: NAD(+) hydrolase SARM1 (Homo sapiens) (UniProt Q6SZW1); assay: blocking NAD cleavage by SARM1 SAM-TIR – cell lysate, NAD-Glo luminescence (AID 1508614;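 active means compound whose remaining NAD level is above about 45 nM, limit read from the data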;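 further: higher remaining NAD means stronger inhibition of SARM1 NADase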); conditions: SAM-TIR HEK293T lysate NADase, at 1 µM, hits give high values
Sequence (Q6SZW1 whole entry, looked up): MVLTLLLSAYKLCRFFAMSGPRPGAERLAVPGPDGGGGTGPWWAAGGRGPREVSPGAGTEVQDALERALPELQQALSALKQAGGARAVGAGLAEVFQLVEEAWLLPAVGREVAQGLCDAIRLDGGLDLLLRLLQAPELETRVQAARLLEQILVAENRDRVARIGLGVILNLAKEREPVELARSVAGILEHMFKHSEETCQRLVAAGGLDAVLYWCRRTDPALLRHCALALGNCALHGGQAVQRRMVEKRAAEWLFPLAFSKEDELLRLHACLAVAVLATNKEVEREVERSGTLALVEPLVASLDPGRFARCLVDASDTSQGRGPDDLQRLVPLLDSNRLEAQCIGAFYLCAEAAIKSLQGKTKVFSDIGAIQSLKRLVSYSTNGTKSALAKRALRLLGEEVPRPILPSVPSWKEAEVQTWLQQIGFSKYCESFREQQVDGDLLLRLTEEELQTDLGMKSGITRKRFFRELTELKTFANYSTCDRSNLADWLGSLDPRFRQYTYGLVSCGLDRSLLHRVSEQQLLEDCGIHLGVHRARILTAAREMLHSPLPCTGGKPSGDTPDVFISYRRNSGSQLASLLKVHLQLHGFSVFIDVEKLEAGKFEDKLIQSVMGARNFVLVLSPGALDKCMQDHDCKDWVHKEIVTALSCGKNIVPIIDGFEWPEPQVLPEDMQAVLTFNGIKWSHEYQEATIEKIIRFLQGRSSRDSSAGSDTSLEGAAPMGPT

| Structure (SMILES) | remaining NAD [nM] |
| --- | --- |
| COc1ccccc1OCC(O)COC(N)=O (centres undefined) | 10 |
| OC(CCN1CCCC1)(c1ccccc1)C1CCCCC1 (centres undefined) | 10 |
| O=C1C(CCS(=O)c2ccccc2)C(=O)N(c2ccccc2)N1c1ccccc1 (centres undefined) | 10 |
| COC(=O)Nc1nc2ccc(C(=O)c3ccccc3)cc2[nH]1 | 10 |
| CCn1cc(C(=O)O)c(=O)c2cc(F)c(N3CCN(C)CC3)cc21 | 10 |
| CN1CCCC(n2nc(Cc3ccc(Cl)cc3)c3ccccc3c2=O)CC1 (centres undefined) | 10 |
| NCc1ccc(S(N)(=O)=O)cc1 | 10 |
| Clc1ccc2c(c1)C(N1CCNCC1)=Nc1ccccc1O2 | 10 |
| CC(C)(C)NCC(O)COc1cccc2c1C[C@H](O)[C@H](O)C2 (some centres undefined) | 10 |
| NS(=O)(=O)c1cc2c(cc1Cl)NC=NS2(=O)=O | 10 |

target: Mitogen-activated protein kinase 7 (Homo sapiens) (UniProt Q13164); assay: Gal4-ERK5 driven luciferase induction – cell-based, HTS, primary screen (AID 1508626); conditions: HeLa Gal4-ERK5 transactivation, 18 h, at 5 µM, hits give high values;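 further: luciferase driven by Gal4-ERK5 fusion binding five Gal4 sites before minimal TATA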
Sequence (Q13164 whole entry, looked up, the tested form may be a part): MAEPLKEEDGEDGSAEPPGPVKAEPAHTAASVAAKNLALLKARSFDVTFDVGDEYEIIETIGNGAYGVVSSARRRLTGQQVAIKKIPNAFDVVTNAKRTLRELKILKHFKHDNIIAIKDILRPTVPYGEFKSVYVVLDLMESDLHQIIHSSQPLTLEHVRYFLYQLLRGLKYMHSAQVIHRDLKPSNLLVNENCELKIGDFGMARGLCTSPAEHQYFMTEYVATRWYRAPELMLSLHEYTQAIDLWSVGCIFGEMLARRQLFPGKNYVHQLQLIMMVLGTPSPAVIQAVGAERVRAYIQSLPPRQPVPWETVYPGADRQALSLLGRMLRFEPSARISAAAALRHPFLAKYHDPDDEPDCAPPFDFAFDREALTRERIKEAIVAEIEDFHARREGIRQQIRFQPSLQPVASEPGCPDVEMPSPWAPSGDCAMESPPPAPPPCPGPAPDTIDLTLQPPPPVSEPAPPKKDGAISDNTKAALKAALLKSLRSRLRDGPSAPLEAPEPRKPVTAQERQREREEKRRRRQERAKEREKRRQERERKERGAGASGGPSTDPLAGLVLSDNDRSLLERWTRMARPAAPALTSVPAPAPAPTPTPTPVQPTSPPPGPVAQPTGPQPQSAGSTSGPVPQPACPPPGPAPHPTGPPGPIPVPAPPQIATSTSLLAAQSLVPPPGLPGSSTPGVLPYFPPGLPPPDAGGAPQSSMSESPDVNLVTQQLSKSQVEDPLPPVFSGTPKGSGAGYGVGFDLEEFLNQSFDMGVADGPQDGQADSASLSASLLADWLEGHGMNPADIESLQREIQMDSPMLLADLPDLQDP

| Structure (SMILES) | luciferase signal |
| --- | --- |
| O=c1[nH]cc(F)c(=O)[nH]1 | 80 AU |
| CCc1nc(N)nc(N)c1-c1ccc(Cl)cc1 | 104 AU |
| CCc1cccc2c3c([nH]c12)C(CC)(CC(=O)O)OCC3 (centres undefined) | 164 AU |
| Nc1ncn([C@@H]2O[C@H](CO)[C@@H](O)[C@H]2O)c(=O)n1 | 60 AU |
| Cc1ccccc1C(OCCN(C)C)c1ccccc1 (centres undefined) | 40 AU |
| Cc1ccc(C)c(OCCCC(C)(C)C(=O)O)c1 | 128 AU |
| NC(=O)c1cnccn1 | 48 AU |
| CCCCCCNC(=O)n1cc(F)c(=O)[nH]c1=O | 32 AU |
| COC1=CC(=O)C[C@@H](C)[C@]12Oc1c(Cl)c(OC)cc(OC)c1C2=O | 104 AU |
| Cc1ncc([N+](=O)[O-])n1CC(C)O (centres undefined) | 40 AU |
| N[C@@H](C(=O)N[C@@H]1C(=O)N2C(C(=O)O)=C(Cl)CS[C@H]12)c1ccccc1 | 32 AU |
| CO[C@@]1(NC(=O)Cc2cccs2)C(=O)N2C(C(=O)O)=C(COC(N)=O)CS[C@@H]21 | 108 AU |
| OCCN1CCN(CCCN2c3ccccc3Sc3ccc(C(F)(F)F)cc32)CC1 | 28 AU |
| CN(C)CCOC(c1ccc(Cl)cc1)c1ccccn1 (centres undefined) | 88 AU |
| Cc1onc(-c2c(Cl)cccc2Cl)c1C(=O)N[C@@H]1C(=O)N2[C@@H]1SC(C)(C)[C@@H]2C(=O)O | 36 AU |
| COc1cc2nc(N(C)CCCNC(=O)C3CCCO3)nc(N)c2cc1OC (centres undefined) | 28 AU |
| NS(=O)(=O)c1cc(C2(O)NC(=O)c3ccccc32)ccc1Cl (centres undefined) | 36 AU |
| CN(C)CCc1c[nH]c2ccc(C[C@H]3COC(=O)N3)cc12 | 32 AU |
| Cc1ccc(-c2cc(C(F)(F)F)nn2-c2ccc(S(N)(=O)=O)cc2)cc1 | 28 AU |
| CN[C@H]1CC[C@@H](c2ccc(Cl)c(Cl)c2)c2ccccc21 | 48 AU |

| Structure (SMILES) | luciferase signal |
| --- | --- |
| O=S(=O)(O)CCS | 20 AU |
| C/C=C/C(=O)N(CC)c1ccccc1C | 64 AU |
| COc1ccc(OC)c(C(O)CNC(=O)CN)c1 (centres undefined) | 124 AU |
| Cn1cnc([N+](=O)[O-])c1Sc1ncnc2nc[nH]c12 | 408 AU (active) |
| c1ccc2[nH]c(-c3cscn3)nc2c1 | 12 AU |
| CCCNCC(O)COc1ccccc1C(=O)CCc1ccccc1 (centres undefined) | 116 AU |
| NC(=O)N1c2ccccc2CC(=O)c2ccccc21 | 56 AU |
| Cc1cn([C@H]2C[C@H](N=[N+]=[N-])[C@@H](CO)O2)c(=O)[nH]c1=O | 44 AU |
| CN(CCOc1ccc(CC2SC(=O)NC2=O)cc1)c1ccccn1 (centres undefined) | 72 AU |
| COc1ccccc1OCC(O)COC(N)=O (centres undefined) | 56 AU |
| OC(CCN1CCCC1)(c1ccccc1)C1CCCCC1 (centres undefined) | 44 AU |
| O=C1C(CCS(=O)c2ccccc2)C(=O)N(c2ccccc2)N1c1ccccc1 (centres undefined) | 104 AU |
| COC(=O)Nc1nc2ccc(C(=O)c3ccccc3)cc2[nH]1 | 28 AU |
| CCn1cc(C(=O)O)c(=O)c2cc(F)c(N3CCN(C)CC3)cc21 | 56 AU |
| CN1CCCC(n2nc(Cc3ccc(Cl)cc3)c3ccccc3c2=O)CC1 (centres undefined) | 88 AU |
| NCc1ccc(S(N)(=O)=O)cc1 | 92 AU |
| Clc1ccc2c(c1)C(N1CCNCC1)=Nc1ccccc1O2 | 32 AU |
| CC(C)(C)NCC(O)COc1cccc2c1C[C@H](O)[C@H](O)C2 (some centres undefined) | 100 AU |
| NS(=O)(=O)c1cc2c(cc1Cl)NC=NS2(=O)=O | 52 AU |
